# KinaseGlo FLuc: counter-screen: inhibitors of Kinase-Glo firefly luciferase. Kinase-Glo luciferase, ATP luminescence, 8 min. Potency, µM (highest dose often 38.3 µM), inactives show top-dose activity change, negative = inhibition, usual class: inhibitors. actives 0.28% (n = 200,000). AID 1379; active = well fitted curve in the direction sought with a large enough effect; inconclusive = small, poorly fitted or top-dose-only effect, or another doubt; inactive = no such curve, though single readings can be large; an effect the other way counts as inactive or inconclusive; also: nearly all actives have a fitted effect of over 60% in size
#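 Luminescence was the read-out, taken after 8-minute incubation at ambient temperature. Luciferase turned over luciferin with 10 uM ATP in imidazole pH 7.2 buffer containing KCl, MgCl2, Tween 20 and BSA.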
# Lamin A splicing: modulators of lamin A splicing. HeLa LMNA splicing GFP/RFP minigene ratio, 48 h. Potency, µM (highest dose often 46.1 µM), inactives show top-dose ratio change, negative = inhibition, most hits filed as inhibitors. actives 0.01% (n = 200,000). AID 1487; active = well fitted inhibition curve with a large enough effect in the signal ratio, with a control signal flat, not every such curve was filed as active; inconclusive = small, poorly fitted or top-dose-only effect, or effect the other way, or a change in a side signal; the % refers to the signal ratio
#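 S3 HeLa cells stably expressing lamin A-EGFP splicing minigene plus DsRed2, 600 cells/well, 48 h compound exposure at 37C. Laser-scanning cytometry; analysed as GFP (500-530 nm)/RFP (575-640 nm) total intensity ratio; 0.5% DMSO vehicle.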
# ALDH1A1 inh: blocks purified human ALDH1A1 activity; P00352; actives 7.3% (n = 220,000); Purified ALDH1A1, NADH fluorescence, propionaldehyde substrate; Potency, µM (series often up to 75.3 µM), without a hit: at the top dose activity, negative = inhibition, usual class: inhibitors; AID 1030;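 also: plate controls were no enzyme wells and a reference inhibitor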
# Target sequence (P00352 whole entry, looked up): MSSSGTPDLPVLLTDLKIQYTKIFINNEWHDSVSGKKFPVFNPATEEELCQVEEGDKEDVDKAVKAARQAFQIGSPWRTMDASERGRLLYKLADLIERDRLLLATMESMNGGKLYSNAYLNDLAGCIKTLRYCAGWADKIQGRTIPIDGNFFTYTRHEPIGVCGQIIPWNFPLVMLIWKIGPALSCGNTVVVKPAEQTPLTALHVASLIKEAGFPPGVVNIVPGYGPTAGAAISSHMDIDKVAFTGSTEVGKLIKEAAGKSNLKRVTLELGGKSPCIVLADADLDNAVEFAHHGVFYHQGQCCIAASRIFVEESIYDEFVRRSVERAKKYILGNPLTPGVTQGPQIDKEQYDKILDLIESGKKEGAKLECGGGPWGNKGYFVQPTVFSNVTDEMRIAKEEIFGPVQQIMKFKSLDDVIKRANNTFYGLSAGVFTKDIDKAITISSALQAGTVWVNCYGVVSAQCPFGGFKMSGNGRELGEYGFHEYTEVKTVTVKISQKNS
# IMPase Li inh: IMPase inhibition in cells with lithium potentiation | CHO-M1 cells, IP1 TR-FRET (IP-One), carbachol + lithium | Potency, µM (highest dose often 59.4 µM), for the others: at the top dose activity, negative = IMPase inhibition, hits mostly inhibitors | actives 0.35% (n = 210,000) | AID 1457; active = well fitted curve in the direction sought with a large enough effect; inconclusive = small, poorly fitted or top-dose-only effect, or another doubt; inactive = no such curve, though single readings can be large; an effect the other way counts as inactive or inconclusive;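 also: IP1 builds up when IMPase is blocked and the TR-FRET signal falls; plate controls were basal vehicle for no effect and high inhibitor control for full effect; nearly all actives have a fitted effect of over 50% in size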
#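 CHO-M1, 2000 cells/well, 16–30 h culture; cpd + low Li+, 30 min 37C; lysis with d2-IP1/Eu-anti-IP1 Ab, 10 min RT; TR-FRET 665/620 ratio and 620 channel; AC50 via Hill.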
# HPGD block: HPGD (human) dehydrogenase inhibition; P15428; purified HPGD, NADH fluorescence kinetic, PGE2 substrate; Potency, µM, inactives show top-dose activity change, negative = inhibition, most hits filed as inhibitors; actives 4.3% (n = 150,000); AID 894
#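 NADH formation kinetics: reaction with 30 uM PGE2 and 1 mM NAD+ (final), 20 nM enzyme, Tris-HCl pH 8 with Tween 20, after 15 min compound preincubation at room temperature. Fluorescence change, last versus first of five reads.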
# An asterisk follows results filed as active; ? = inconclusive; . = no result shown; [ ] = remark or other dose. Shown are actives, neighbours in structure and some others; about 9% of the full set was active somewhere. Unless noted, calls follow the shape of the dose curve; as a rule, active = well fitted inhibition curve with a large enough effect (not every such curve was filed as active); inconclusive = small, poorly fitted or top-dose-only effect, or another doubt; inactive = no such curve, though single readings can be large or run the other way. Unless noted, % is scaled to controls: 0 for no effect and ±100 for the full control effect; potency is read from the fitted curve at half-maximal effect.
SMILES,KinaseGlo FLuc,Lamin A splicing,ALDH1A1 inh,IMPase Li inh,HPGD block
CC(=O)OCc1ccco1,.,.,22µM*,7%,-8%
O=C(c1ccccc1Br)N1CCC(c2nc3ccccc3o2)CC1,.,5%[46 µM],.,.,.
CCNC(=O)COC(=O)c1cc(S(=O)(=O)N2CCCc3ccccc32)ccc1Cl,.,.,-8%,.,.
COc1cccc2cc(-c3cn4c(n3)sc3cc(F)ccc34)c(=O)oc12,.,13%[46 µM],.,.,.
O=C(Nc1ccccc1-c1ccccc1)c1ccc(NC(=O)c2ccco2)cc1,16%,-14%,?,41%[38.3 µM],-7%
O=C(CSCC(=O)N1CCCCC1)Nc1nc(-c2ccc(Cl)s2)cs1,0%,-9%,25µM*,26%[38.3 µM],?
CC(=O)c1cccc(OCC(=O)c2cc(C)n(-c3cc(C)on3)c2C)c1,8%,?,7%,3%[38.3 µM],-19%
CN(C)S(=O)(=O)c1ccc(/C(O)=C2/C(=O)C(=O)N(CCN3CCCCC3)C2c2cccnc2)cc1 (stereo not drawn),0%,.,22µM*,.,-9%
CCOC(=O)c1cc2c(ccn2C)n1CC(=O)N1CCN(c2ccccc2OC)CC1,-3%,?,-4%,4%[38.3 µM],-7%
CCCCNC(=O)C(CC)Sc1nnc(-c2ccc(OC)c(OC)c2)c(-c2ccc(OC)c(OC)c2)n1 (stereo not drawn),.,-5%[46 µM],.,.,.
CC(=O)CCc1c(C)c2cccc(C)c2[nH]c1=O,-1%,?,-11%,7%[38.3 µM],?
CCOC(CNC(=O)c1nnc(Cc2cc(OC)c(OC)c(OC)c2)o1)OCC,-1%,.,6%,4%,.
O=C(c1ccccc1)c1cc([N+](=O)[O-])ccc1N1CCOCC1,2%,?,?,7%,-7%
CCOC(=O)c1c(NC(=O)/C=C/C(=O)O)sc(C)c1-c1ccc(F)cc1,.,.,14µM*,2%,.
CC(C)CNC(=O)COC(=O)Cc1ccc(Cl)cc1,4%,6%[46 µM],0%,-3%,.
COc1cccc(-c2csc(N3CCN(Cc4ccccc4)CC3)n2)c1,-1%,?,10µM*,-8%[38.3 µM],25µM*
COc1cccc(-c2ccc(C#N)c(SCC(=O)NCCc3cccc(Cl)c3)n2)c1,-1%,17%,?,11µM*,?
Cn1sc(NC(=O)c2cccc(Cl)c2)nc1=O,-4%,-17%,5%,-7%[38.3 µM],-8%
O=C(N/N=C/c1coc2ccccc2c1=O)c1ccccc1Br,-2%,-3%,4.5µM*,-9%,-29%
c1ccc(CCN2CCN(c3ncnc4c3cnn4-c3ccccc3)CC2)cc1,1%,?,28µM*,28%[38.3 µM],-8%
O=C(Nc1ccncc1)c1ccc2c(c1)C(=O)N(CC1CCCO1)C2=O (stereo not drawn),3%,16%,5.6µM*,-4%,-17%
C/C(=N\NC(=O)NC1CCCCC1)c1ccco1,-1%,.,-1%,-2%,.
COc1cc(C(=O)NCCc2ccc3c(c2)OCCO3)ccc1OCC(=O)N1CCOCC1,-3%,13%,22µM*,18%[38.3 µM],-29%
COc1ccc(S(=O)(=O)N(CC(=O)Nc2cccnc2)c2ccccc2OC)cc1,2%,6%,10µM*,47%[38.3 µM],2.2µM*
Cc1ccc(O)c(C2=NOC(O)(C(F)(F)F)C2)c1 (stereo not drawn),1%,0%,3%,-1%[38.3 µM],14µM*
CCOc1cccc(CNc2ccc(O)cc2)c1OCc1ccc(Cl)cc1Cl,-3%,?,22µM*,-1%[38.3 µM],-7%
Cc1cccc(N2CCN(C3=NC(=O)/C(=C\c4cn[nH]c4-c4ccccc4)S3)CC2)c1,2%,-12%,3%,13%,-13%
CN(C)c1ccc(N=NS(=O)(=O)O)cc1,.,.,10µM*,26%,-16%
Cc1cc(C2C(C#N)=C(N)SC(N)=C2C#N)c(C)s1,1%,4%,25µM*,-28%[38.3 µM],20µM*
